Screening results deposited in PubChem by several laboratories.
Bead autofluor: counter-screen for toxin protease inhibitors: compound fluorescence; fluorescence intensity (concentration not given with the values); compound autofluorescence counterscreen, microsphere flow cytometry; active compounds read high; 360,000 compounds, 3.1% hits; in the data active = fluorescence intensity above about 16000; inconclusive = no clear call, values can overlap the other calls
Anthrax LF prot: anthrax lethal factor protease inhibition; AID 588501; inhibition, % at 10 µM; 360,000 compounds, 0.12% hits; multiplex microsphere protease cleavage assay, LF; P15917
BoNT-F LC inh: inhibitors of Botulinum neurotoxin F light chain protease; Multiplex microsphere protease cleavage assay, flow cytometry; inhibition, % at 10 µM; 360,000 compounds, 0.22% hits; in the data active = inhibition above about 35%, passing the limit was not always enough; inconclusive = no clear call, values can overlap the other calls
BoNT A protease: BoNT A light chain protease inhibition | multiplex microsphere protease substrate cleavage, flow cytometry | inhibition, % at 10 µM | 360,000 compounds, 0.17% hits
MazEF act: increases E. coli MazEF RNase cleavage of RNA; P0AE70; FAM/BHQ RNA-DNA oligo cleavage fluorescence, 5 h; activation, % at 20 µM; 350,000 compounds, 0.32% hits; AID 504720; in the data active = activation above about 50%
Target sequence (P0AE70 whole entry, looked up): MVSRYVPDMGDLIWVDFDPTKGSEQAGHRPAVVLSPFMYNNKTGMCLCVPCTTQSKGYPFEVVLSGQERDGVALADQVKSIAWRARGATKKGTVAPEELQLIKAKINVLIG
Hits are given with their value. The list is not random: actives were taken first. Their share in the collection is about 3.6%. Cut-off read from the data, not from the text of the source, unless noted: active = inhibition above about 30%; inconclusive = no clear call, values can overlap the other calls; inactive = below that.

Screening COc1ccc(NC(=O)Cn2cccc2)cc1Cl returned Bead autofluor 22292, Anthrax LF prot inactive, BoNT-F LC inh inactive, BoNT A protease inactive and MazEF act inactive.
CC(=O)Nc1cccc(OCC(O)Cn2cnc3ccccc32)c1 (stereo not given) was read as Bead autofluor 22621, Anthrax LF prot inactive, BoNT-F LC inh inactive, BoNT A protease inconclusive and MazEF act inactive.
For O=S(=O)(c1ccc(N2CC=C(c3ccccc3)CC2)nc1)N1CCCC1 the results were Bead autofluor 24332, Anthrax LF prot inactive, BoNT-F LC inh inactive, BoNT A protease inconclusive and MazEF act inactive.
COc1ccccc1N1CCN(C(=O)CSc2nc3ncnc(N)c3[nH]2)CC1 was read as Bead autofluor inactive, Anthrax LF prot inactive, BoNT-F LC inh inactive, BoNT A protease inactive and MazEF act inactive.
`Cc1cc(Cl)c(OCCN2C(=O)NC(C)(C)C2=O)c(Br)c1` gave Bead autofluor 20599, Anthrax LF prot inactive, BoNT-F LC inh inactive, BoNT A protease inactive and MazEF act inactive.
`N/C(=N\OC(=O)c1ccc(F)cc1)c1ccccc1` gave Bead autofluor 22601, Anthrax LF prot inactive, BoNT-F LC inh inactive, BoNT A protease inactive and MazEF act inactive.
For O=C(COC(=O)c1ccccc1Br)Nc1ccc(F)cc1 the results were Bead autofluor inactive, Anthrax LF prot inactive, BoNT-F LC inh inactive, BoNT A protease inactive and MazEF act inactive.
Cc1nc(Oc2ccc(Cl)cc2)c2oc3ccccc3c2n1 was read as Bead autofluor 20568, Anthrax LF prot inactive, BoNT-F LC inh inactive, BoNT A protease inconclusive and MazEF act inactive.
For COCCCN1CC(=O)N2C(c3cccc(OC)c3OC)c3[nH]c4ccccc4c3C[C@H]2C1=O (stereo not given in full) the results were Bead autofluor inactive, Anthrax LF prot inactive, BoNT-F LC inh inactive, BoNT A protease inactive and MazEF act inactive.
COc1ccc(CN=CC2=C(O)CNC2=O)cc1 was read as Bead autofluor inactive, Anthrax LF prot inactive, BoNT-F LC inh inactive, BoNT A protease inactive and MazEF act inactive.
`C/C(CC(=O)Nc1ccccn1)=N\NC(=O)Cc1cccc2ccccc12` gave Bead autofluor 23733, Anthrax LF prot inactive, BoNT-F LC inh inactive, BoNT A protease inconclusive and MazEF act inactive.
`CCOC(=O)c1c(C)[nH]c(C)c1S(=O)(=O)NCC(=O)Nc1ccccn1` gave Bead autofluor inactive, Anthrax LF prot inactive, BoNT-F LC inh inactive, BoNT A protease inactive and MazEF act inactive.
For COCCN1CCc2c(C)nc3c(-c4ccc(OC)c(OC)c4)cnn3c21 the results were Bead autofluor inactive, Anthrax LF prot inactive, BoNT-F LC inh inactive, BoNT A protease inactive and MazEF act inactive.
O=C1CCOc2cc(OCc3ccccc3)ccc21 was read as Bead autofluor 21171, Anthrax LF prot inactive, BoNT-F LC inh inactive, BoNT A protease inactive and MazEF act inactive.
O=S(=O)(c1ccc(N2CCCC2)cc1)C(F)(F)F was read as Bead autofluor 16476, Anthrax LF prot inactive, BoNT-F LC inh inactive, BoNT A protease inactive and MazEF act inactive.
COc1cccc(NP(=O)(Oc2ccc(Cl)cc2)Oc2ccc(Cl)cc2)c1 was read as Bead autofluor inactive, Anthrax LF prot inactive, BoNT-F LC inh inactive, BoNT A protease inactive and MazEF act inactive.
Screening Cc1ccccc1OCC(O)Cn1c(SC(C)C)nc2c1c(=O)[nH]c(=O)n2C (stereo not given) returned Bead autofluor inactive, Anthrax LF prot inactive, BoNT-F LC inh inactive, BoNT A protease inactive and MazEF act inactive.
`CCOC(=O)N(C)c1ccc(C(O)(C(=O)OCC)C(F)(F)F)cc1` (stereo not given) gave Bead autofluor 22785, Anthrax LF prot inactive, BoNT-F LC inh inactive, BoNT A protease inactive and MazEF act inactive.
For COc1ccc(NC(=O)CN(C2CCCCC2)S(C)(=O)=O)cc1Cl the results were Bead autofluor 21935, Anthrax LF prot inactive, BoNT-F LC inh inactive, BoNT A protease inactive and MazEF act inactive.
`COc1cccc(-c2nc(=S)c3c(n2Cc2ccco2)CCCC3)c1` gave Bead autofluor inactive, Anthrax LF prot inactive, BoNT-F LC inh inactive, BoNT A protease inactive and MazEF act inactive.
`O=C(C1CCN(S(=O)(=O)c2ccccc2)CC1)N1CCCCC1` gave Bead autofluor inactive, Anthrax LF prot inactive, BoNT-F LC inh inactive, BoNT A protease inactive and MazEF act inactive.
